Assay outcomes: PubChem, several laboratories
CYP2C19 inhib = blockers of cytochrome P450 2C19 activity – biochemical, luminescence, ADME assay, primary screen. inhibition, % at 5 µM. AID 778, 2007. CYP2C19 Supersomes, luciferin-H EGE luminescence, 30 min. P33261. hit rate 21% among 96,000;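 active means CYP2C19 inhibition above a set limit at 5 µM in the primary screen, cut at about 50% in these data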;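 further: plate controls were negative control wells for no effect and 2.5 mM tranylcypromine positive control for full effect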
PLK1 PBD inh = Plk1 polo box domain binding inhibitors, primary screen, biochemical, fluorescence polarization | Serine/threonine-protein kinase PLK1 (Homo sapiens), P53350 | Plk1 PBD phosphopeptide binding | inhibition, %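 (tested at about 20 µM)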 | hit rate 0.13% among 97,000; in the data active means inhibition above about 34%, passing the limit was not always enough
Target sequence (P53350 whole entry, looked up, the tested form may be a part): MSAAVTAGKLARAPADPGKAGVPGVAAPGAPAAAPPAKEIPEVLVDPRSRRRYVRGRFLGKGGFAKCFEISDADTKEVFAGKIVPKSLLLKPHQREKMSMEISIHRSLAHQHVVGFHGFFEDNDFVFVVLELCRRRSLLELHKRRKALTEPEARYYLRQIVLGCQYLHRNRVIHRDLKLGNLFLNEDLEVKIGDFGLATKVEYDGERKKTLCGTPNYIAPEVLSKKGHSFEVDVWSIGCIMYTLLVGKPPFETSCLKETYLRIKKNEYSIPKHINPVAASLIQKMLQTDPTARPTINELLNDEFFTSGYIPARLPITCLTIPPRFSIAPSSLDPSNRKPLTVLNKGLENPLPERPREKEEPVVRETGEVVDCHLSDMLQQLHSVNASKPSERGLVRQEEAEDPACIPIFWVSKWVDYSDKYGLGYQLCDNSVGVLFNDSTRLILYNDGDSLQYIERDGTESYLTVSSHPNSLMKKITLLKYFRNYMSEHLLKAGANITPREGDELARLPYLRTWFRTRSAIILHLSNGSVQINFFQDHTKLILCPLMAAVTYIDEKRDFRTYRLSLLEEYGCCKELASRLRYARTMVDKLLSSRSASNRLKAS
CYP2C9 inh = blockers of cytochrome P450 2C9 activity – biochemical, luminescence, ADME assay, primary screen | CYP2C9 Supersomes, luciferin-H conversion | inhibition, % at 5 µM | hit rate 20% among 96,000 | AID 777, 2007;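 active means blocking of liver enzyme CYP2C9 beyond about 50% at 5 µM, limit read from the data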
CYP2C19 act = human CYP2C19 activators, primary screen, biochemical, luminescence. recombinant CYP2C19, luciferin-H EGE luminescence; stronger effect = higher value; 0 = fully inhibited enzyme, 1 = untreated enzyme. activation factor at 5 µM. 96,000 tested, under 10 active;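 active means activation factor of at least 2 at 5 µM in the primary screen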;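 further: 0 = wells with 2.5 mM tranylcypromine and 1 = vehicle-only wells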
CYP2C9 activ = human CYP2C9 activators, primary screen, biochemical, luminescence | Cytochrome P450 2C9 (Homo sapiens), P11712 | recombinant CYP2C9, luciferin-H conversion; stronger effect = higher value; factor 1 = untreated enzyme, 0 = blocked | activation factor at 5 µM | hit rate 1.4% among 96,000 | AID 1024, 2008;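 active means activation factor of 2 or more for CYP2C9 at a 5 µM dose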;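 further: 0 = sulfaphenazole-blocked wells and 1 = vehicle-only wells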
PLK1 kinase inh = human PLK1 kinase inhibitors, primary screen, biochemical, TR-FRET | Serine/threonine-protein kinase PLK1 (Homo sapiens), P53350 | recombinant PLK1 kinase, TR-FRET peptide phosphorylation | inhibition, % at 10 µM | hit rate 0.53% among 97,000 | AID 619, 2007;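 active means inhibition of 50% or more in the single-concentration screen; inactive means inhibition below 50%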;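 further: 0% = DMSO max control and 100% = H-89 dihydrochloride min control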
* = called active by the depositor. Rows were chosen to be rich in hits. Some 28% of all compounds tested hit in one or more screens of this group.

How did COc1ccc(C)cc1N(CC(=O)NC1CCCC1)C(=O)CCC(=O)Nc1cc(C)on1 do in these assays?
CYP2C19 inhib: 29.4; PLK1 PBD inh: 5.3; CYP2C9 inh: 40.1; CYP2C19 act: 0.7; CYP2C9 activ: 0.6; PLK1 kinase inh: -7.0

How did O=C(CCC1=NS(=O)(=O)c2ccccc2N1)NC1CCCCCCC1 do in these assays?
CYP2C19 inhib: 26.7; PLK1 PBD inh: 26.1; CYP2C9 inh: 22.3; CYP2C19 act: 0.7; CYP2C9 activ: 0.8; PLK1 kinase inh: 0.8

What do the screens show for `c1ccc(Cn2nnnc2C(c2cccs2)N2CCSCC2)cc1` (stereo not drawn)?
PLK1 PBD inh: -8.8; PLK1 kinase inh: -6.7

Results for COc1ccccc1OCCSc1nnc(C)n1-c1ccccc1 ?
CYP2C19 inhib: 77.4*; PLK1 PBD inh: -10.4; CYP2C9 inh: -41.9; CYP2C19 act: 0.2; CYP2C9 activ: 1.4; PLK1 kinase inh: -13.0

How did Cc1cc(C)n(CC(O)Cn2cnc3c2c(=O)n(C)c(=O)n3C)n1 (stereo not drawn) do in these assays?
PLK1 PBD inh: 19.2; PLK1 kinase inh: -6.2

How did O=C(NC1CCCC1)c1nc2c(nnn2Cc2cccc(Cl)c2)c(=O)[nH]1 do in these assays?
CYP2C19 inhib: 7.9; CYP2C9 inh: 0.5; CYP2C19 act: 0.9; CYP2C9 activ: 1

What do the screens show for `O=C(Nc1ccc2c(c1)OCO2)c1ccc(Br)s1`?
CYP2C19 inhib: 54.0*; PLK1 PBD inh: 31.9; CYP2C9 inh: 35.4; CYP2C19 act: 0.5; CYP2C9 activ: 0.6; PLK1 kinase inh: -8.7

How did O=C(Nc1ccc2c(c1)OCO2)c1ccc2nc[nH]c2c1 do in these assays?
CYP2C19 inhib: 80.4*; PLK1 PBD inh: -28.5; CYP2C9 inh: 56.5*; CYP2C19 act: 0.2; CYP2C9 activ: 0.4; PLK1 kinase inh: 9.0

How did O=C(Nc1nccs1)c1ccc(Cl)c(S(=O)(=O)N2CCCCC2)c1 do in these assays?
CYP2C19 inhib: 65.2*; PLK1 PBD inh: 3.3; CYP2C9 inh: 53.3*; CYP2C19 act: 0.3; CYP2C9 activ: 0.5; PLK1 kinase inh: -1.9

Results for Cc1ccc(-n2c(Cn3cnc4ccccc43)nnc2SCC(=O)O)cc1 ?
PLK1 PBD inh: -7.2; PLK1 kinase inh: -8.0

What do the screens show for `O=C(O)C1CSC2(c3ccc4c(c3)OCCO4)CCC(=O)N12` (stereo not drawn)?
CYP2C19 inhib: -5.2; PLK1 PBD inh: 17.6; CYP2C9 inh: 4.2; CYP2C19 act: 1.1; CYP2C9 activ: 1; PLK1 kinase inh: -5.2

How did CCCCn1c(CCn2nc(C)c(Br)c2C)n[nH]c1=S do in these assays?
CYP2C19 inhib: 89.9*; PLK1 PBD inh: -3.9; CYP2C9 inh: 49.0; CYP2C19 act: 0.1; CYP2C9 activ: 0.5; PLK1 kinase inh: -19.0

Results for COc1ccc(C2C(C(=O)Nc3cccc(C)n3)c3ccccc3C(=O)N2C)cc1 (stereo not drawn) ?
CYP2C19 inhib: 16.8; PLK1 PBD inh: -0.5; CYP2C9 inh: 43.4; CYP2C19 act: 0.8; CYP2C9 activ: 0.6; PLK1 kinase inh: -0.6

Results for O=C1COc2ccc(C(=O)CSc3nnc(Cc4cccs4)n3-c3ccccc3)cc2N1 ?
CYP2C19 inhib: 14.9; PLK1 PBD inh: -1.5; CYP2C9 inh: 84.7*; CYP2C19 act: 0.9; CYP2C9 activ: 0.2; PLK1 kinase inh: -0.6

Results for Cc1[nH]c2c(ccc3ccccc32)c1C1C(CCN)C1(C)C (stereo not drawn) ?
CYP2C19 inhib: 12.6; PLK1 PBD inh: 4.7; CYP2C9 inh: 31.4; CYP2C19 act: 0.9; CYP2C9 activ: 0.7; PLK1 kinase inh: -3.1

How did O=C(CCCCCn1c(=O)[nH]c2ccsc2c1=O)N1CCN(C2CCCCC2)CC1 do in these assays?
CYP2C19 inhib: 55.7*; PLK1 PBD inh: 12.6; CYP2C9 inh: 72.5*; CYP2C19 act: 0.4; CYP2C9 activ: 0.3; PLK1 kinase inh: -9.7

What do the screens show for `COc1ccccc1OCC(O)Cn1nc(C)cc1C` (stereo not drawn)?
PLK1 PBD inh: -7.9; PLK1 kinase inh: -25.7

What do the screens show for `O=C(COc1ccc(Cl)cc1)NC1CCSC1=O` (stereo not drawn)?
CYP2C19 inhib: 65.4*; PLK1 PBD inh: -30.4; CYP2C9 inh: 26.4; CYP2C19 act: 0.3; CYP2C9 activ: 0.7; PLK1 kinase inh: -6.7
